Results reported in the supplement of paper PMC6555819.

Each sequence was assayed on THRa homodimer (NR concentration 90 nM) (assay: PBM binding z-score (relative to random genomic background probes); higher = stronger binding; sequences stand for … in GC…GCGATTGACAGCGTAGAATGAAGG).
Procedure, shortened: (§1)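 Custom Agilent 4×180K protein-binding microarrays carried double-stranded probes. Their 34-nt variable regions held direct-repeat seeds, single-nucleotide variants, half-site ablations and random human genomic background sequences. Arrays were incubated 1 h with ligand-free nuclear receptor dimers in PBS pH 7.4, 2% milk, 0.02% Triton X-100, 1 mM DTT, 0.2 mg/mL BSA and 0.4 mg/ml salmon testes DNA. Antibodies against each partner (one per run) detected binding, and scanned fluorescence was regression-normalized. Binding z-scores use random background probes as reference.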

| Sequence | PBM binding z-score |
| --- | --- |
| ACATGTAGGTTATCGGGTCATTCAGTTTGCGCAT | 3.05 |
| CCTACTGAGCCATCAGGTCATTGATATCAACGTT | 3.52 |
| GCTATTAGTTGAAAGGGCCACCGAATGATTCTCG | -0.402 |
| TCTATTTGTTGAAGGGCAACCGACGAGTCCGTTT | 0.62 |
| TGAATGAGGTCATAAGATCAGGGAACGTTGCAAA | 2.43 |
| ATCTCTTGGTAAAGATAGTTCAGTGAATGCAAAT | 0.156 |
| ATCTCTAGGTAGCAAGTTCAGTGAAAGAGAGGAC | 0.46 |
| ATCTCTAGGTAAAAGTCCAGTGAATCCCGAGGAT | 0.175 |
| AGTCAAAGTTCATCTAGGAAACGTAAGATATGCT | -0.21 |
| CCGAGCAGGTTATGGGGCATTCAGGCAACGGTGA | 0.0585 |
| CCGACTGGGGCATAAGGTTACCCTAAGCCAGCCC | 1.55 |
| CCTTACAGGTCACTCCAGGTTATAGCATCGGAGT | 1.32 |
| CGAAATAGGTCAAGGACAGTGAATCTCCGCACGC | 1.7 |
| AGAACGAGGCCACGCTGAGTTGATAGCAGAGTAG | -0.00748 |
| CCTGCTAGGTCAATGGTAAGCTAAAGCAGCTCGC | 0.52 |
| AGAATAAGGTTATACGTAGATCAGGGAAGAAAGT | 0.789 |
| TCTATTAGTTGAAGGGCAACCGCCGAGTCCGTTT | 0.417 |
| ATATCTAGGTAACCAAGTTCAGTGAATGCCGAAC | 0.613 |
| CAGCCTAGGTCAGGTCCAGTATAGGAGGAACGTT | 0.525 |
| TCGAGTAGGTTACCAATGGGGCATTAAGCTTTCT | -0.627 |

| Sequence | PBM binding z-score |
| --- | --- |
| TCTTGTAGATCAACAGGAGGCTAAGAAAGATCGA | -1.25 |
| TTAGCAAGGTGAGCTGAGGTCGTTGATCCAACTC | 1.97 |
| TTTAGCAGGCCAGAGGGTCACTCAAGAGGTACGG | -0.313 |
| AGAACGAGGTTAAGATCAGGGAAACAGAATACAT | 0.55 |
| ATCTCTATGTAAGACTCAGTTCAGTGAAGAACGC | 0.339 |
| CAAACTAGATCACGAAAGGTCAAAGTCGAATGAC | 1.07 |
| ATCTCTTGGTAACCAAGTTCAGTGAATGCCGAAC | 0.000236 |
| TCTAGCAGGCCGGAGGGTCACTCAAGAGGTACGG | -0.391 |
| CTACCAAGGTGAACAAGGTCGTTGATTACTATTC | 1.81 |
| CAAACTAGGTCAAGAGTTCAAAGTCCGCTTCCCG | 1.28 |
| GATACATGGTCAAGGCCAGAGTACGCGTATTGAT | -0.41 |
| AGTCAAAGTTCATCTATGTAACGTAAGATATGCT | -0.492 |
| TTACCAGGGTGAGCTGAGGTCGTTGATCCAACTC | 1.57 |
| ACTAGCAGGCCATGGGTCACTCAAGATTAGTCCG | -0.31 |
| CCTACTGGGCCACGAAAGGTTATTGATTCAGTGA | 0.302 |
| CCAGATAGGTGAGAAGGTAACTCAGCCTCGATTA | -0.0242 |
| CCTAGCAGGCCAGGGTCAATCAAGCATTTCGCTT | 0.553 |
| GCTGCTAGGTCAATTGATGGTCAGCTAAAGCTCG | -0.157 |
| ACTAGCAGGCCAAGGGGCACTCAAGATTAGTCCG | -0.582 |
| GCGCGGAGGACAAGGTCAGAGCTTTGTCCGTAGA | 1.33 |

The sequences below were run on VDR:RXRa (NR concentration 270 nM, RXRa partner concentration 90 nM) in the same assay as above.
Procedure, shortened: as §1

| Sequence | PBM binding z-score |
| --- | --- |
| ACATGTAGGTTATCGGGTCATTCAGTTTGCGCAT | 5.39 |
| CCTACTGAGCCATCAGGTCATTGATATCAACGTT | 2.15 |
| GCTATTAGTTGAAAGGGCCACCGAATGATTCTCG | -0.0971 |
| TCTATTTGTTGAAGGGCAACCGACGAGTCCGTTT | 1.19 |
| TGAATGAGGTCATAAGATCAGGGAACGTTGCAAA | 4.71 |
| ATCTCTTGGTAAAGATAGTTCAGTGAATGCAAAT | 0.811 |
| ATCTCTAGGTAGCAAGTTCAGTGAAAGAGAGGAC | 1.35 |
| ATCTCTAGGTAAAAGTCCAGTGAATCCCGAGGAT | 0.00204 |
| AGTCAAAGTTCATCTAGGAAACGTAAGATATGCT | 4.66 |
| CCGAGCAGGTTATGGGGCATTCAGGCAACGGTGA | -0.144 |
| CCGACTGGGGCATAAGGTTACCCTAAGCCAGCCC | 0.27 |
| CCTTACAGGTCACTCCAGGTTATAGCATCGGAGT | 4.12 |
| CGAAATAGGTCAAGGACAGTGAATCTCCGCACGC | 2.46 |
| AGAACGAGGCCACGCTGAGTTGATAGCAGAGTAG | 0.045 |
| CCTGCTAGGTCAATGGTAAGCTAAAGCAGCTCGC | 0.595 |
| AGAATAAGGTTATACGTAGATCAGGGAAGAAAGT | 1.04 |
| TCTATTAGTTGAAGGGCAACCGCCGAGTCCGTTT | 0.974 |
| ATATCTAGGTAACCAAGTTCAGTGAATGCCGAAC | 3.97 |
| CAGCCTAGGTCAGGTCCAGTATAGGAGGAACGTT | 0.304 |
| TCGAGTAGGTTACCAATGGGGCATTAAGCTTTCT | 0.0667 |

| Sequence | PBM binding z-score |
| --- | --- |
| TCTTGTAGATCAACAGGAGGCTAAGAAAGATCGA | -0.0159 |
| TTAGCAAGGTGAGCTGAGGTCGTTGATCCAACTC | 4.01 |
| TTTAGCAGGCCAGAGGGTCACTCAAGAGGTACGG | 1.55 |
| AGAACGAGGTTAAGATCAGGGAAACAGAATACAT | 1.36 |
| ATCTCTATGTAAGACTCAGTTCAGTGAAGAACGC | 0.971 |
| CAAACTAGATCACGAAAGGTCAAAGTCGAATGAC | 4.79 |
| ATCTCTTGGTAACCAAGTTCAGTGAATGCCGAAC | 2.38 |
| TCTAGCAGGCCGGAGGGTCACTCAAGAGGTACGG | 1.03 |
| CTACCAAGGTGAACAAGGTCGTTGATTACTATTC | 5.95 |
| CAAACTAGGTCAAGAGTTCAAAGTCCGCTTCCCG | 6.21 |
| GATACATGGTCAAGGCCAGAGTACGCGTATTGAT | -0.256 |
| AGTCAAAGTTCATCTATGTAACGTAAGATATGCT | 4.75 |
| TTACCAGGGTGAGCTGAGGTCGTTGATCCAACTC | 4.58 |
| ACTAGCAGGCCATGGGTCACTCAAGATTAGTCCG | 0.6 |
| CCTACTGGGCCACGAAAGGTTATTGATTCAGTGA | 0.818 |
| CCAGATAGGTGAGAAGGTAACTCAGCCTCGATTA | 0.254 |
| CCTAGCAGGCCAGGGTCAATCAAGCATTTCGCTT | 2.86 |
| GCTGCTAGGTCAATTGATGGTCAGCTAAAGCTCG | 0.815 |
| ACTAGCAGGCCAAGGGGCACTCAAGATTAGTCCG | -0.375 |
| GCGCGGAGGACAAGGTCAGAGCTTTGTCCGTAGA | 1.4 |
